High-throughput results as filed in PubChem.
DRD3 antagonist: blocks the human D3 dopamine receptor; D3R cells, DiscoveRx beta-arrestin luminescence, antagonist mode; stronger effect = lower value; max response, negative = inhibition, %; hit rate 2.5% among 360,000; in the data active = max response below about -50%; inconclusive = no clear call, values can overlap the other calls; note: % is set by controls: 0 for no effect and ±100 for the full control effect
Target sequence (P35462 whole entry, looked up): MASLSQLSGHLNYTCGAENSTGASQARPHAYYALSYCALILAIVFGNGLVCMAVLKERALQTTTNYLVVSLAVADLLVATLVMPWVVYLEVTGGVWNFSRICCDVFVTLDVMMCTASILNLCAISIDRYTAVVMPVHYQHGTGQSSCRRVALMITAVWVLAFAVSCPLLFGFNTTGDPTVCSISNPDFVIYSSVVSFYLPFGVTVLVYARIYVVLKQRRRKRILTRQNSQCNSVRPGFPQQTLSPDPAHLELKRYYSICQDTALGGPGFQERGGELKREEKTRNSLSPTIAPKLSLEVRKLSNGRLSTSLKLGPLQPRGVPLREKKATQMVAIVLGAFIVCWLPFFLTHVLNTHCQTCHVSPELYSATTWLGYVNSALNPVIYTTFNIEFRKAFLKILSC
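Cells plated overnight at 1500 cells/well, then exposed to library compounds with dopamine controls for 90 minutes at 37 degrees C. DiscoveRx reagent added for 30–60 minutes at room temperature; luminescence read, quantitative HTS format.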
D1 agonist: human D1 receptor agonism; HEK293 T-REx D1 cells, calcium flux, agonist mode; activation, % at 2 µM; hit rate 1% among 360,000; AID 504660; in the data active = activation above about 30%; note: 0% is about no effect
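Inducible HEK293 T-REx D1 cells, force-coupled to calcium signalling, were plated at 4000 cells/well with tetracycline and held overnight at 30 C. After no-wash calcium dye loading, compound-evoked calcium rise over 180 s flagged agonists.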
D1 PAM: enhances dopamine response at the human D1 receptor; P21728; HEK293 TREx D1 cells, calcium flux, dopamine EC20 potentiation; potentiation, % at 10 µM; hit rate 0.036% among 360,000; AID 504651; in the data active = potentiation above about 30%; note: 0% is about no effect
D1 antag: human D1 dopamine receptor antagonism; P21728; HEK293 TREx D1 cells, calcium flux, dopamine EC80; stronger effect = lower value; activity change, negative = inhibition, % at 10 µM; hit rate 3.2% among 360,000; in the data active = activity change below about -30%; note: % is set by controls: 0 for no effect and ±100 for the full control effect
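Using tetracycline-induced force-coupled D1 Hek293 cells and a calcium dye, signals were followed for 180 s after compound, then for 180 s after EC80 dopamine, to detect inhibitors.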
DRD3 agonist: D3 dopamine receptor (human) agonism; max activation, %; P35462; hit rate 0.58% among 410,000; D3R DiscoveRx beta-arrestin cells, luminescence, 90 min; in the data active = max activation above about 30%; note: 0% is about no effect
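Agonist-mode cell screen: cells plated at 1500/well and incubated overnight at 37 °C, then exposed to library compounds for 90 min at 37 °C. Detection reagent was added for 30–60 min at room temperature, and luminescence was read.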
* hit, by the source's call; ? = inconclusive; . = no result given; ! = a repeat was not active. This is a sample that favours compounds with a hit; in the whole collection about 6.1% have one here.

SMILES	DRD3 antagonist	D1 agonist	D1 PAM	D1 antag	DRD3 agonist
Cc1cccc(CS(=O)(=O)c2ncc(Cl)c(C(=O)NCc3ccc4c(c3)OCO4)n2)c1	-97*	-1	2	2	-1
O=C(NC(Cc1ccccc1)c1nc2ccccc2[nH]1)c1ccc(Cl)c([N+](=O)[O-])c1 (stereo not given)	-63*	7	-3	-17	-19
Cc1cccc(NC(=O)Cn2c(O)c(N=NC(=O)c3ccccc3O)c3ccccc32)c1	-71*	3	-5	-16	-9
CCOC(=O)c1cccc(NC(=O)CSc2nncn2-c2ccccn2)c1	-6	2	-3	5	1
Cc1ccc(CNC(=O)CCC2CCCN(Cc3cccc4ncccc34)C2)o1 (stereo not given)	0	1	-3	-10	-14
O=C(CO)[C@@H](O)[C@H](O)[C@@H](O)C(=O)O	.	.	.	.	7
CC(C)CC(=O)Nc1cccc(C(C)O)c1 (stereo not given)	.	2	-3	-31*	.
COc1cc2c(cc1OC)C(c1ccc(F)cc1)N(c1ccccc1)C(=O)C2 (stereo not given)	.	-2	0	-1	4
Cc1cc(C)n(-c2nc(NC(C)(C)C)nc(NC(C)(C)C)n2)n1	-62*	0	-3	6	-14
CCOC(=O)COc1ccc(S(=O)(=O)Nc2ccc3c(c2)OCO3)cc1	-22	63*	-11	2	0
Cn1cc(S(=O)(=O)c2ccccc2)c(=O)c2cc(F)c(N3CCOCC3)cc21	-3	10	-5	-85*!	3
CC(C)=CCOc1ccc(/C=C/C(=O)c2ccc(OCC=C(C)C)cc2OCC(=O)O)cc1	.	.	.	.	2
Cc1cccc(CNC(=O)C2CCN(c3nn4cc(-c5ccc(F)cc5)nc4s3)CC2)c1	.	-2	-2	9	5
O=S(=O)(Cc1ccccc1)N1CCN(c2ncccn2)CC1	5	4	-7	-51*	-6
O=C(O)CCCN1C(=O)/C(=C/c2ccc(-c3nc4ccccc4s3)o2)SC1=S	-82*	53*	11	56	-1
CCOC(=O)Cc1csc(NC(=O)c2csc3c2CCCC3)n1	-63*	11	-15	-19	2
COC(=O)c1ccc(OCC(O)CN2CCN(C(=O)c3ccco3)CC2)cc1 (stereo not given)	7	2	0	-5	21
O=C(NC1CC(=O)N(c2cccc(F)c2)C1)C(=O)c1c[nH]c2ccccc12 (stereo not given)	-6	23	-4	-16	-10
Cn1c(-c2ccccc2)cnc1N	-117*	1	-1	10	-3
COC(=O)/C=C1\S/C(=N/NC(=O)c2ccccc2)NC1=O	-65*	-2	-4	26	-2
c1ccc(CNc2c3c(nc4ncnn24)CCC3)cc1	-1	6	-4	-53*	-6
CCOc1ccc(CNc2ccc(N3CCN(Cc4ccccc4)CC3)cc2)cc1	-62*	12	-16	-6	-21
COc1ccccc1N1CCN(C(=O)c2cccc(S(=O)(=O)N3CCCCCC3)c2)CC1	6	3	-5	-42*	-8
COc1cccc2sc(Nc3nnc(-c4cccs4)o3)nc12	-5	2	-4	-46*	4
Cc1nn(C)c(C)c1S(=O)(=O)N(CC(=O)NCCc1ccccc1)c1ccc(C(C)C)cc1	.	-1	-1	-19	-6
SMILES	DRD3 antagonist	D1 agonist	D1 PAM	D1 antag	DRD3 agonist
CCc1ccc(S(=O)(=O)Nc2cc(SCC(=O)O)c(O)c3ccccc23)cc1	-63*	0	-3	-1	-2
O=C(NCCN1CCOCC1)c1cc2sccc2n1Cc1ccc(F)cc1	-97*	3	3	2	-65
CCOC(=O)N1CCC(NC(=O)c2cnn(-c3ccc(OC)cc3)c2C2CCN(C(=O)OC(C)(C)C)CC2)CC1	.	2	-4	-7	7
CCc1cc2c(SCC(=O)NC3CC3)ncnc2s1	19	.	.	.	2
CC(Oc1ccc(Br)cc1Cl)C(=O)Nc1ccncc1 (stereo not given)	12	15	-6	-35*	5
COc1ccc(C2CC(c3ccc4ccccc4c3)=NN2C(=O)CNC2CCCCC2)cc1 (stereo not given)	-4	32*	1	17	1
CC(C)[C@H]1C(=O)Nc2ccccc2N1C(=O)N[C@@H](Cc1ccccc1)C(=O)N[C@H](Cc1ccccc1)C(=O)O	-20	1	-1	2	-11
Nc1nc2ncccc2cc1C(=O)NC1CCCCC1	-20	.	.	.	77*
